Bioassay records deposited in PubChem by several laboratories.
Compounds with a hit are over-represented: about 3% of the library has one in this group of screens.
BH1578 lux ind: inducers of Vibrio cholerae quorum light production without autoinducers; 0.16% of 350,000 active; activation, % at 18.7 µM; V. cholerae BH1578 lux reporter, luminescence, 6 h; AID 588436; in the data active means activation mostly above about 9.7%, no sharp cut-off
FBA Mtb inh: inhibitors of M. tuberculosis fructose-bisphosphate aldolase; P9WQA3; purified M. tuberculosis FBA, fluorescence read-out; inhibition, % at 1 µM; 2.3% of 360,000 active; AID 588726; in the data active means inhibition above about 27%;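 further: 0% = vehicle and 100% = reference inhibitor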
Target sequence (P9WQA3 whole entry, looked up): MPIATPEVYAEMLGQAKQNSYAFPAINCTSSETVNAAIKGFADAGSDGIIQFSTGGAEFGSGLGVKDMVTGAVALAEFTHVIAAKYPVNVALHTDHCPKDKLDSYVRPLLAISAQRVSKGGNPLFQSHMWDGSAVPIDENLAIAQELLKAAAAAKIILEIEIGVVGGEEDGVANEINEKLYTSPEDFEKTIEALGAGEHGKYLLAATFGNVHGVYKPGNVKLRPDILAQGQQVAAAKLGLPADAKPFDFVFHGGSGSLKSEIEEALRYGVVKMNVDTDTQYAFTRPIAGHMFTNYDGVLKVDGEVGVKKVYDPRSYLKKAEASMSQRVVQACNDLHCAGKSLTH
GDH-TPI counter: counter-screen for M. tuberculosis FBA inhibitors: GDH-TPI coupled enzymes. GDH-TPI coupled enzyme counterscreen, NADH absorbance. inhibition, % at 4.8 µM. 1.2% of 360,000 active; in the data active means inhibition above about 30%;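 further: 0% = DMSO wells and 100% = wells lacking the enzyme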
BioA inh: blocks M. tuberculosis BioA enzyme activity; AID 602481; inhibition, % at 9.99 µM; 0.096% of 360,000 active; purified M. tuberculosis BioA enzyme, plate reader; in the data active means inhibition above about 40%
* marks the source's active call; other numbers are inactive results; i = inactive; / = not tested or not shown; + = active, no number; ! = not active in a repeat.

SMILES	BH1578 lux ind	FBA Mtb inh	GDH-TPI counter	BioA inh
c1ccc2c(N3CCOCC3)nc(-c3ccncc3)nc2c1	-0.6	-1.0	32.9*	1.7
O=C(N/N=C/C=C\c1ccco1)c1ccccn1	-0.3	-3.2	35.5*	/
COc1ccc(CCNC(=O)c2oc3ccc(OC)cc3c2C)cc1	i	8.3	8.9	0.2
CC(=O)N1CCN(C2=NC(=O)/C(=C\c3cccs3)S2)CC1	-0.4	-4.0	7.9	0.1
COc1ccc(CCNC(=O)c2cc3c(=O)n4cccc(C)c4nc3n(CCCN3CCOCC3)c2=N)cc1	6.7	18.4	-5.6	-0.2
C[C@@H]1CN([C@H](C)CO)C(=O)c2cc(NS(=O)(=O)c3cn(C)cn3)ccc2O[C@@H]1CN(C)Cc1ccc(C(F)(F)F)cc1	/	/	/	0.5
CSc1ccc(/C=N/n2c(C)nc3ccccc3c2=O)cc1	-1.0	-1.5	9.7	-1.4
CNC[C@@H]1Oc2ccc(NC(=O)c3ccncc3)cc2CC(=O)N([C@H](C)CO)C[C@@H]1C	/	/	/	-2.3
COc1ccccc1C1C(C(=O)c2cc3ccccc3o2)=C(O)C(=O)N1c1cc(C)on1 (centres undefined)	-0.3	7.1	31.3*	-0.7
N#Cc1c(N)c(C(=O)c2ccc(Br)cc2)n2c1CCC2	i	0.7	31.1*	-1.0
C=C(Cl)COc1ccc2c(CCC)cc(=O)oc2c1	i	15.7	8.6	2.7
N#Cc1nc(/C=C/c2ccccc2)oc1NCCCN1CCOCC1	-0.6	+	25.7	/
CCc1cc(=O)oc2c(C)c(OCC(=O)NCC3CCC(C(=O)O)CC3)ccc12 (centres undefined)	-0.6	14.6	16.7	0.9
Cc1cc(OC(C)C(=O)NC2CCN(Cc3ccccc3)CC2)c2c(C)cc(=O)oc2c1 (centres undefined)	-0.3	9.6	1.2	-1.0
C[C@@H]1CN([C@@H](C)CO)C(=O)c2cc(NC(=O)NC3CCCCC3)ccc2O[C@@H](C)CCCCO[C@@H]1CN(C)Cc1ccc(C(F)(F)F)cc1	/	/	/	-1.3
O=C(N/N=C\c1ccc(Sc2ccccn2)o1)c1cccc(F)c1	-0.4	-0.8	31.4*	18.1
COc1ccc2c(c1)c(=O)oc1cc(OCC(=O)N3CCCC(C)C3)ccc12 (centres undefined)	-0.4	116.0*	17.5	1.0
CO[C@H]1CN(C)C(=O)c2cc(NC(=O)C3CC3)ccc2OC[C@H](C)N(Cc2ccc(F)cc2)C[C@@H]1C	/	/	/	2.3
COCCNC(=S)N(CCCO)Cc1cc2cc3c(cc2[nH]c1=O)OCO3	i	-0.8	4.4	-2.3
O=C(C[C@@H]1C[C@@H]2c3cc(NC(=O)Cc4ccncc4)ccc3O[C@@H]2[C@H](CO)O1)NCC1CC1	/	/	/	0.3
C[C@H]1CN([C@@H](C)CO)C(=O)Cc2cc(NC(=O)Cc3ccccc3)ccc2O[C@@H]1CN(C)C(=O)Nc1ccc(C(F)(F)F)cc1	/	/	/	-4.3
COc1ccc2nc(NC(=S)N(C)C)sc2c1	i	-0.8	44.2*	1.6
CNC(=O)C[C@H]1CC[C@@H]2[C@@H](COc3ccc(NC(=O)c4ccccc4Cl)cc3C(=O)N2C)O1	/	/	/	17.6
COc1ccc(CNc2nc3nc(C)cc(C)n3n2)cc1OC	-0.4	-1.5	13.3	/
Cc1ccc(/C=N/Nc2ncnc3nc[nH]c23)cc1	-0.2	-4.6	64.2*	/
SMILES	BH1578 lux ind	FBA Mtb inh	GDH-TPI counter	BioA inh
O=C(N/N=C/c1ccc2c(c1)OCO2)c1ccc2ccccc2n1	-1.4	0.1	32.2*	/
Cc1ccc(S(=O)(=O)N2CCN(S(=O)(=O)N3CCCCC3)CC2)cc1	i	1.0	-9.2	/
CCOC(=O)c1ccc(Nc2c(OCC)c(=O)c2=O)cc1	i	-2.6	35.2*	0.0
COc1cc2cc(C(=O)N/N=C/c3ccc(F)cc3)[nH]c2cc1OC	i	-0.5	46.2*	0.9
Cc1cccc2c1-c1sc(C(=O)NCCCN3CCC(C)CC3)cc1CO2	i	+	16.4	-1.3
Cc1ccc(-c2cc(-c3ccccc3)cc(-c3ccccc3)[n+]2-c2ccccc2)cc1	i	10.2	6.7	10.1
CCc1cc(=O)oc2cc(OCC(=O)NCC3CCC(C(=O)O)CC3)ccc12 (centres undefined)	-0.4	28.2*	18.6	-0.3
CS(=O)(=O)Nc1ccc2c(c1)[C@@H]1C[C@H](CC(=O)NCC3CC3)O[C@H](CO)[C@@H]1O2	/	/	/	0.2
Clc1ccc(-c2nc3cnccn3c2NC2CCCC2)cc1	i	17.0	15.1	1.6
Cc1ccc2nc3c(cc(C(=O)NC4CCCC4)c(=N)n3C3CCCCC3)c(=O)n2c1	-0.3	134.4*	14.2	-2.4
O=c1c2ccccc2oc2cc(NCCCn3ccnc3)ccc12	-0.7	+	23.3	-0.3
C[C@@H]1CN([C@@H](C)CO)C(=O)c2cc(C3=CCCC3)cnc2O[C@H]1CN(C)C(=O)C1CCC1	/	/	/	4.4
CCCN1C[C@@H](C)[C@H](OC)CN(C)C(=O)c2cc(NS(C)(=O)=O)ccc2OC[C@@H]1C	/	/	/	-1.1
CC(=O)c1ccc(NC(=S)NNC(=O)c2ccncc2)cc1	-0.2	0.6	31.6*	/
Fc1cccc(/C=N/Nc2ccccn2)c1	-0.8	-2.6	48.8*	/
C[C@@H]1CN([C@@H](C)CO)C(=O)c2cc(NC(=O)C3CCCCC3)ccc2O[C@@H]1CN(C)S(=O)(=O)c1cn(C)cn1	/	/	/	-1.5
O=C(Nc1ccc(-c2nnc(-c3ccccc3)o2)cc1)C(F)(F)F	i	0.9	6.9	-1.1
NS(=O)(=O)c1cccc(NC(=O)c2cc(-c3cccs3)nc3ccccc23)c1	i	25.8	12.6	1.1
CCCCc1cc(=O)oc2cc(OCC(=O)N3C[C@H]4C[C@@H](C3)c3cccc(=O)n3C4)ccc12	-0.4	6.5	12.8	0.9
N#CC(C#N)=C1C=CC=CN1/C(=C\c1ccco1)C(=O)c1ccc(Cl)cc1	-3.4	4.4	44.4*	/
O=C(Nc1ccc(Cl)c(Cl)c1)N1CCC(N2CCCCC2)CC1	+	0.6	-4.7	2.4
Cc1ccc(OCC(=O)N/N=C/C=C/c2ccco2)cc1C	-0.1	-2.0	36.6*	/
CCCCCOc1ccc(C2NC(=O)NC2=O)cc1 (centres undefined)	/	1.4	-3.4	1.9
Cn1c(C(C#N)C(=O)c2ccco2)nc2ccccc21 (centres undefined)	-3.6	3.6	32.8*	-2.1
Cc1c(/C=C(\CC(=O)O)c2nc3ccccc3s2)cc(C#N)n1C	-0.2	9.6	42.6*	/
SMILES	BH1578 lux ind	FBA Mtb inh	GDH-TPI counter	BioA inh
CCn1cc(/C=C(\NC(=O)c2ccccc2F)C(=O)NCCCn2ccnc2)c2ccccc21	i	-5.1	32.8*	/
Cc1ccn2c(C(=O)N/N=C\c3ccc4c(c3)OCO4)c(C)nc2c1	i	-0.7	46.5*	1.4
C[C@H]1CN([C@@H](C)CO)C(=O)c2cccc(NC(=O)NC3CCCCC3)c2O[C@H]1CN(C)S(=O)(=O)c1cccs1	/	/	/	0.6
CCS(=O)(=O)N1Cc2ccccc2CC1C(=O)OCC(=O)Nc1ccc(C)cc1 (centres undefined)	-0.8	0.9	117.0*	-0.8
C[C@H]1CN([C@@H](C)CO)C(=O)c2cc(NC(=O)Cc3cn(C)c4ccccc34)ccc2O[C@H]1CN(C)C(=O)Nc1cccc2ccccc12	/	/	/	0.4
COc1ccc(Cl)cc1S(=O)(=O)NCCCn1ccnc1	i	0.8	-0.7	0.4
CC(/C=C/c1ccc2c(c1)OCO2)=N/NC(=O)c1cccnc1	i	-0.7	42.0*	4.2
COc1ccc(/C=N/Nc2nc(C)c([N+](=O)[O-])c(N(C)c3ccccc3)n2)cc1OC	-0.2	-3.4	45.5*	/
